system: MST1R; settings: concentration: 1 μM,replicates: in singlicate; n = 1
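Further: KINOMEscan kinase panel screen.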

Compound	%Inh
CC(=O)Nc1nc2cnc(Nc3cc(NC(=O)c4cccc(CC(C)(C)C#N)c4)ccc3C)nc2s1	26%
COc1ccc(Nc2nccc(N3CCC(NC(=O)c4cccc(C#N)c4)C3)n2)cc1 (stereo not shown) [GSK1379730]	29%
CS(=O)c1ccc(-c2coc3ccc(-c4n[nH]c(=O)o4)cc23)cc1 (stereo not shown)	0%
CS(=O)(=O)Nc1ccc(-c2ccnc3[nH]ccc23)cc1 [GSK993273]	34%
Cn1ccc2ncnc(Oc3ccc(NC(=O)Nc4cnn(C(C)(C)C)c4)c(Cl)c3)c21	10%
Cl.c1ccc(Oc2ccc(Nc3ccnc4cc(-c5ccc(CN6CCNCC6)o5)ccc34)cc2)nc1 [GW567142]	39%
CSc1nccc(-c2c(-c3ccc(F)cc3)ncn2CCCN2CCOCC2)n1.Cl [SB-217146]	0%
C[C@@H](Oc1cc(-n2cnc3ccc(-c4ccncc4)cc32)sc1C(N)=O)c1ccccc1Cl [GSK483724]	44%
Nc1nccc(-c2ccc3c(N)n[nH]c3c2)n1 [GSK1034945]	27%
CC(C(=O)NC1CCN(c2ccnc(Nc3ccc(F)cc3)n2)C1)c1ccc(Cl)cc1 (stereo not shown) [GSK1379713]	0%
C[C@@H]1CCN(C(=O)N2CCCC2)C[C@@H]1N(C)c1ncnc2[nH]ccc12	8%
NC(=O)c1ccc(-c2cc3ncnc(SCC(=O)O)c3s2)cc1	21%

system: T1, MST1; settings: concentration: 1 μM,replicates: in singlicate; n = 1
T1 construct: gene STK4

Compound	%Inh
C[C@@H](Oc1cc(-n2cnc3cc(-c4ccncc4)ccc32)sc1C(N)=O)c1ccccc1Cl [GSK479719]	56%
COc1cc2c(Nc3ccc(NC(=O)c4ccccc4)cc3)ncnc2cc1OCCCN1CCOCC1 [GSK301329]	16%
Cc1cccc(-c2nc(Nc3ccncc3)c3sccc3n2)n1 [GW869641]	37%
Cl.Cl.NC[C@H](CC1CCCCC1)NC(=O)c1ccc(-c2ccnc3[nH]ccc23)s1 [GSK1581428]	0%
Cc1ccc(Nc2ccnc(Nc3ccc4c(c3)CS(=O)(=O)C4)n2)cc1O.Cl [GW579362]	19%
CCOC(=O)N1CCC(n2cnc(-c3ccc(F)cc3)c2-c2ccnc(N)n2)CC1 [SB-219952]	20%
CS(=O)(=O)c1cccc(CNc2nc(Nc3ccc4c(c3)[C@@H]3C[C@@H]4CNC3=O)ncc2C(F)(F)F)c1	0%
O=C(Nc1ccc(Oc2ccc3nc(NC(=O)C4CC4)cn3n2)c(F)c1)c1cccn(-c2ccccc2)c1=O	0%
Cc1ccc(C(=O)Nc2ccc(Oc3ccc4nc(NC(=O)C5CC5)cn4c3)c(F)c2)c(=O)n1-c1ccccc1	47%
CCN1CCN(CCCC(=O)Nc2n[nH]c3nc(-c4ccc(O)cc4)c(Br)cc23)CC1 [SB-731579]	2%
COC(=O)c1cccc(NC(=O)NC2CCN(c3ccnc(Nc4cc(OC)c(OC)c(OC)c4)n3)C2)c1 (stereo not shown) [GSK1379767]	6%
Cn1cc(-c2cccc3c(N)c(C(N)=O)nnc23)cn1	23%
Cn1ccc2ncnc(Oc3ccc(NC(=O)Nc4cccc(C(F)(F)F)c4)c(F)c3)c21	0%
COc1cc(Nc2nccc(N3CCC(NC(=O)c4cccc(C#N)c4)C3)n2)cc(OC)c1OC (stereo not shown) [GSK1379751]	0%
c1ccc(Oc2ccc(Nc3ccnc4ccc(-c5ccccn5)cc34)cc2)cc1 [GW407034]	0%
C[C@@H](Oc1cc(-n2cnc3cc(-c4cnn(C)c4)ccc32)sc1C(N)=O)c1ccccc1Cl [GSK580432]	88%
FC(F)(F)c1cc(Br)cc(Nc2nccc(-c3cnn4ncccc34)n2)c1 [GW810578]	5%
COc1cccc(CNC(=O)NC2CCN(c3ccnc(Nc4cc(OC)c(OC)c(OC)c4)n3)C2)c1 (stereo not shown) [GSK1379765]	0%
Cc1n[nH]c2cc(Nc3ccnc(Nc4cccc(CN5CCOCC5)c4)n3)ccc12 [GW682569]	0%

Compound	%Inh
O=C(NCC1CC1)c1ccc(-c2cc(C(=O)NC3CC3)ccc2F)cc1 [GW810445]	55%
Cc1nnc(-c2ccc3occ(-c4ccc(S(C)=O)cc4)c3n2)o1 (stereo not shown)	0%
COC(=O)c1cccc(NC(=O)NC2CCN(c3ccnc(NCc4ccc(F)cc4)n3)CC2)c1 [GSK1379860]	0%
Cc1cccc2c(-c3ccncc3)c(-c3ccc(F)cc3)nn12.Cl [GW461487]	90.4%
O=C(Nc1n[nH]c2cc(-c3ccco3)ccc12)C1CC1 [SB-737447]	0%
CN(c1ccccc1CNc1nc(Nc2ccc3c(c2)CC(=O)N3)ncc1C(F)(F)F)S(C)(=O)=O	14%
CC(=O)Nc1nc2cnc(Nc3cc(NC(=O)c4cccc(CC(C)(C)C#N)c4)ccc3C)nc2s1	5%
COc1ccc(Nc2nccc(N3CCC(NC(=O)c4cccc(C#N)c4)C3)n2)cc1 (stereo not shown) [GSK1379730]	19%
CS(=O)c1ccc(-c2coc3ccc(-c4n[nH]c(=O)o4)cc23)cc1 (stereo not shown)	0%
CS(=O)(=O)Nc1ccc(-c2ccnc3[nH]ccc23)cc1 [GSK993273]	11%
Cn1ccc2ncnc(Oc3ccc(NC(=O)Nc4cnn(C(C)(C)C)c4)c(Cl)c3)c21	12%
Cl.c1ccc(Oc2ccc(Nc3ccnc4cc(-c5ccc(CN6CCNCC6)o5)ccc34)cc2)nc1 [GW567142]	0%
CSc1nccc(-c2c(-c3ccc(F)cc3)ncn2CCCN2CCOCC2)n1.Cl [SB-217146]	0%
C[C@@H](Oc1cc(-n2cnc3ccc(-c4ccncc4)cc32)sc1C(N)=O)c1ccccc1Cl [GSK483724]	24%
Nc1nccc(-c2ccc3c(N)n[nH]c3c2)n1 [GSK1034945]	3%
CC(C(=O)NC1CCN(c2ccnc(Nc3ccc(F)cc3)n2)C1)c1ccc(Cl)cc1 (stereo not shown) [GSK1379713]	5%
C[C@@H]1CCN(C(=O)N2CCCC2)C[C@@H]1N(C)c1ncnc2[nH]ccc12	100%
NC(=O)c1ccc(-c2cc3ncnc(SCC(=O)O)c3s2)cc1	0%
